RmlCD inh 1536 – M. tuberculosis RmlC/RmlD coupled enzyme inhibitors, primary screen, biochemical, compound mixtures, 384-well, from 1536-well plates; inhibition, % at 3.6 µM; RmlC+RmlD coupled enzyme assay, percent inhibition; primary screen in compound mixtures; 160,000 tested, 0.03% active; in the data active = inhibition mostly above about 34%, no sharp cut-off
Target sequence (P9WH09 whole entry, looked up): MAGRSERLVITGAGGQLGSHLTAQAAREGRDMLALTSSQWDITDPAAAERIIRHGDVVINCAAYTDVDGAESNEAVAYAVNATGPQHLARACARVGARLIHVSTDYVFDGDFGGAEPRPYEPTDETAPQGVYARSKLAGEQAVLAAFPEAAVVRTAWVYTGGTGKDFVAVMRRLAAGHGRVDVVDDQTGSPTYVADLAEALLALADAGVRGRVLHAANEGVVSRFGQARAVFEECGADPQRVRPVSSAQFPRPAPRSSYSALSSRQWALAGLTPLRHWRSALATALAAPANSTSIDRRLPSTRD
Target sequence (P9WH11 whole entry, looked up): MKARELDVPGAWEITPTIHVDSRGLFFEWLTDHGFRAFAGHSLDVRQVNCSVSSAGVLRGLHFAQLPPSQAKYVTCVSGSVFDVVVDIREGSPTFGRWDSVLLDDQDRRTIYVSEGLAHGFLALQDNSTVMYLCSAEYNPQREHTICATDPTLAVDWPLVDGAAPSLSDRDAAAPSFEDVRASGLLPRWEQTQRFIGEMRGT
YopH PTP inh – YopH tyrosine phosphatase inhibitors, primary screen, biochemical, fluorescence Ex485/Em525; YopH tyrosine phosphatase [Yersinia enterocolitica]; inhibition, % (test concentration not listed); 140,000 tested, 0.16% active; in the data active = inhibition above about 50%
An asterisk follows results filed as active; . = no result given. The sample as a whole holds a higher share of hits than the screen did.

SMILES | RmlCD inh 1536 | YopH PTP inh
S=c1[nH]nc(-c2ccccc2)n1/N=C/C=C/c1ccco1 | 9 | 51*
COc1ccc(CN2C(=O)c3ccccc3C(/C=N\OCc3ccc(F)cc3)C2=O)cc1 (configuration not stated) | 5 | 59*
CCCC(=O)OCCNC(=O)c1cc2ccccc2oc1=O | 6 | -16
CCOc1cc2[nH]c(=S)n(Cc3ccc(C)o3)c(=O)c2cc1OCC | -7 | -26
CCOC(=O)C1(CC2CCCCO2)CCN(C2CCSCC2)CC1 (configuration not stated) | -6 | .
O=C1Cc2ccccc2C(=O)N1Cc1ccccc1 | 12 | 83*
O=C(CCC1CCCN(Cc2ccc3c(c2)OCCO3)C1)NCc1ccc(F)c(F)c1 (configuration not stated) | -8 | .
COc1cccc(/C=C/c2nc3c(cnn3-c3ccccc3)c(=O)[nH]2)c1 | 35* | .
O=C(c1cccs1)c1no[n+]([O-])c1C(=O)c1cccs1 | . | 87*
CCN(CC)c1ccc(/C=N/Nc2ccccc2)c(O)c1 | . | 51*
CN1CCN(NC(=O)c2ccc(F)cc2)CC1 | -5 | -7
COc1ccc(Nc2ccccc2N)cc1 | -10 | .
CCCc1[nH]nc2c1C(c1ccccc1OCC)C(C#N)=C(N)O2 (configuration not stated) | -5 | -45
COC(=O)c1ccc(NC(=O)C2C3CCC(C3)C2C(=O)O)cc1 (configuration not stated) | . | -29
COc1ccc(-n2c(NC(=O)c3ccco3)c(C#N)c3nc4ccccc4nc32)cc1 | 7 | 90*
CCN(CC)c1ccc(NC(=O)c2cccc(OC)c2)c(C)c1 | -9 | 51*
COCCNC(=O)c1c(NC(=O)c2ccco2)n(Cc2ccccc2)c2nc3ccccc3nc12 | -3 | -13
Nc1c(NCc2ccccc2F)c(=O)[nH]c(=O)n1Cc1ccccc1 | 11 | 64*
Cc1cc(C(=O)OCC(=O)NC2CCS(=O)(=O)C2)c2ccccc2n1 (configuration not stated) | 6 | .
Cc1oc(C(N)=O)nc1-c1ccccc1 | -8 | .
COc1ccc(N2CSC3=C(C#N)C(c4ccc(OC)c(OC)c4)CC(=O)N3C2)c(OC)c1 (configuration not stated) | . | 60*
O=C(NN=c1c(=O)c2ccccc2c1=O)c1ccccc1 | 2 | 68*
O=C(NCC1CCCO1)c1coc2nc3ccccc3nc12 (configuration not stated) | -5 | -24
COc1ccc(C2CC(=O)N3CN(c4ccc(C)c(Cl)c4)CSC3=C2C#N)cc1OC (configuration not stated) | 7 | -36
CCOC(=O)CNc1c(-c2ccc(F)cc2)nc2cnccn12 | 51* | -18
SMILES | RmlCD inh 1536 | YopH PTP inh
CCOc1ccccc1NC(=O)N1CCC(C(=O)c2ccc(F)cc2)CC1 | -4 | -18
COCCOC(=O)C1=C(C)NC2(O)c3ccccc3C(=O)C12O (configuration not stated) | -3 | .
CCOC(=O)c1c2c(n(C)c1COC)C(=O)C(=O)c1ccc(Br)cc1-2 | . | 80*
CCN(CC)CCNC(=O)Cc1c(C(=O)O)n(C)c2ccccc12 | . | -12
CC(NC(=O)C(C)(C)C)c1nc2ccccc2n1C (configuration not stated) | 7 | -33
N#Cc1ccccc1Cn1cc(C#N)c2ccccc21 | . | 51*
O=C(Nc1ccc2c(c1)oc1ccccc12)c1ccncc1 | . | -47
O=C1C(Nc2ccccc2)=C/C(=N/S(=O)(=O)c2cccs2)c2ccccc21 | 5 | -13
O=C(O)c1ccc(-c2nc3ccccc3[nH]2)cc1 | 95* | -27
O=C1C(=O)N(Cc2ccccc2)C(=O)N1CCN1C(=O)c2ccccc2C1=O | -3 | .
Nc1ccc(Nc2ccccc2N)cc1 | -9 | 51*
Cc1c(-c2ccccc2)oc2c(C(=O)OCC(=O)Nc3ccc(F)cc3)cccc2c1=O | 14 | -23
Cc1[nH]n2c(=O)cc(-c3ccc([N+](=O)[O-])cc3)nc2c1-c1ccccc1 | . | -10
Cc1ccc(NC(=O)Nc2ccccc2C(N)=O)cc1 | -7 | .
COc1ccc(-c2nc(C#N)c(NCCCN3CCOCC3)o2)cc1 | -4 | -26
CCc1sc(-c2ccccc2)nc1C(=O)OC | -9 | .
O=[N+]([O-])c1ccc(C=Nc2ccc(Cl)c([N+](=O)[O-])c2)s1 | -4 | .
Cc1ccc(NC2=C(NCCO)C(=O)c3ccccc3C2=O)cc1 | -2 | 89*
Nc1c(NCCC2=CCCCC2)c(=O)[nH]c(=O)n1Cc1ccccc1 | . | -13
Cc1ccc(-c2cc(C(=O)Nc3ccc(S(=O)(=O)Nc4ncccn4)cc3)c3ccccc3n2)cc1 | . | -27
Cc1ccc(C(=O)N2C(=S)C(c3ccc(F)cc3)=NC23CCN(C)CC3)cc1 | -15 | 77*
Cc1cccnc1NC(=O)c1c(O)c2ccccc2n(C)c1=O | 7 | -9
NC(N)=NS(=O)(=O)c1ccc(NC(=S)NC(=O)/C=C/c2cccs2)cc1 | -10 | .
